Screening data as filed in PubChem.
AMA1-RON2 inh – disrupts binding of P. falciparum AMA1 to RON2; AlphaScreen AMA1-biotinylated RON2 peptide binding; Potency, µM (doses to about 58.2 µM), without a hit: top-dose activity change, negative = inhibition, actives largely listed as inhibitors; 0.2% of 360,000 active;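 note: 0% = vehicle wells and -100% = peptide control; nearly all actives have a fitted effect of over 45% in size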
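AMA1 (3D7) with his tag at 25 nM final met compounds first, then biotinylated RON2 peptide at 25 nM; detection used donor plus acceptor beads, 10 µg/mL apiece, read by AlphaScreen after 30 min at room temperature.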
Pf growth 48h – P. falciparum growth inhibition at 48 hours (one generation). P. falciparum luciferase growth in erythrocytes, 48 h. Potency, µM (highest dose often 28.7 µM), inactives show at the top dose activity change, negative = inhibition, hits mostly inhibitors. 5.9% of 310,000 active. AID 504832; note: % is set by controls: 0 for no effect and ±100 for the full control effect
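Luciferase-expressing P. falciparum in infected erythrocytes (2% hematocrit, 0.1% parasitemia final) in RPMI 1640/0.5% Albumax were exposed to compound for 48 hours at 37 C, 5% CO2; growth read as luminescence.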
NS1 function inh – influenza NS1 inhibition; Potency, µM (series often up to 46.1 µM), for inactives: at the top dose activity, positive = more growth; 0.4% of 270,000 active; calls by dose curve; note: actives are rising curves; nearly all actives have a fitted effect of over 50% in size
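Growth recovery, yeast-based: influenza A NS1 expressed in S. cerevisiae causes slow growth, and suppressors are detected by OD600. The parent strain without NS1 is used as positive control.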
Sm TGR inh – inhibitors of Schistosoma mansoni thioredoxin glutathione reductase. purified TGR, DTNB reduction, TNB absorbance 405 nm. AID 485364. Potency, µM (doses to about 114 µM), inactives show top-dose activity change, negative = inhibition, actives largely listed as inhibitors. 3% of 360,000 active; note: % is set by controls: 0 for no effect and ±100 for the full control effect; nearly all actives have a fitted effect of over 60% in size
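Kinetic colorimetric format: TGR-catalysed, NADPH-driven DTNB reduction monitored via TNB absorbance. Enzyme dispensed at 20 nM; compound exposure 15 min at room temperature before reaction start.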
Pf growth 96h – P. falciparum growth inhibition at 96 hours; 6.9% of 320,000 active; AID 504834; P. falciparum luciferase reporter growth, 96 h; Potency, µM (highest dose often 28.7 µM), for inactives: top-dose activity change, negative = inhibition, hits mostly inhibitors; note: % is set by controls: 0 for no effect and ±100 for the full control effect
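Compounds incubated with erythrocytes infected by luciferase-expressing P. falciparum (2% hematocrit, 0.05% parasitemia final) for 96 hours, 37 C in 5% CO2. Growth inhibition scored as decreased luciferase luminescence.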
Active calls of the source: *; u = inconclusive; x = no result given; [ ] = remark or other dose. A selection: hits, their analogues and other compounds. The true share with any hit is near 11%. Unless noted, calls come from the whole dose curve; as a rule, active = well fitted curve in the direction sought with a large enough effect; inconclusive = small, poorly fitted or top-dose-only effect, or another doubt; inactive = no such curve, though single readings can be large; an effect the other way counts as inactive or inconclusive. Potency is the fitted concentration of half-maximal effect.

SMILES	AMA1-RON2 inh	Pf growth 48h	NS1 function inh	Sm TGR inh	Pf growth 96h
Oc1ccc(C=NCC2COc3ccccc3O2)cc1 (stereo unspecified)	-10%	5%	-10%	6%	-19%
Cc1ccc(-c2c[n+](CC(=O)c3ccc(Br)cc3)c3n2CCCCC3)cc1	-5%	5.2µM*	x	-10%	-18%
Cc1ccc(C(=O)Nc2c(-c3ccccc3)nc3ccccn23)cc1	x	x	x	-14%	x
CC(C)CCNC(=O)c1cccc(S(=O)(=O)N2CCc3ccccc32)c1	2%	x	-7%	-4%	u
COc1ccc(NC(=O)C[C@H]2C(=O)N(Cc3ccccc3)C[C@@H]2CSC)cc1	-1%	x	x	x	x
Oc1ccc2c3c1O[C@H]1[C@@H](O)CC[C@@]4(O)[C@@H](C2)N(CC2CCC2)CC[C@]314	8%	0%	x	-11%	52%
O=C(Oc1ccccc1C(=S)N1CCOCC1)c1cccc([N+](=O)[O-])c1	-1%	21%	-5%	-12%	-16%
CCNC(=O)C1(C)CCCN1C(=O)c1ccc(-c2ccccc2)cc1 (stereo unspecified)	2%	x	x	x	x
N#Cc1c(N)nc2c(c1-c1ccncc1)CCCCC2	19%	u	-8%	5%	7.4µM*
N#CC1=C(N)C2=C(N3CCCCC3)CCCC2C1(C#N)C#N (stereo unspecified)	-5%	5%	-2%	u	12µM*
O=C(Cc1cccs1)N/N=C/c1ccco1	14%[11.6 µM]	13%	2%	-22%	35%
COc1ccc(Cl)cc1NC(=S)NCCSc1ccc(C)cc1	58%	-16%	-24%	1%	12µM*
Cc1ccc(NC(=O)C2CCCN(S(=O)(=O)c3ccc4[nH]c(=O)ccc4c3)C2)cc1C (stereo unspecified)	-6%	-2%	-6%	-14%	u
CCOc1cc(CNc2ccc(O)cc2)ccc1OCc1ccc(Cl)cc1Cl	38%	u	-11%	u	u
N=C(N)SCc1ncccc1O	27%	29%	4%	11µM*	84%
CCCN(Cc1ccc(N(C)C)cc1)CC1CC1	-8%	x	-4%	-5%	2.1µM*
Cc1[nH]c2ccccc2c1C(=O)COC(=O)Cn1c(C(F)(F)F)nc2ccccc21	2%	9%	2%	-9%	-18%
Cc1ccc(CNC(=O)CCCCCNc2nc(=S)[nH]c3ccccc23)cc1	x	u	x	-3%	u
COc1ccc(-c2cn3cccnc3n2)cc1NC(=O)Nc1cc(C)ccc1C	x	u	x	-13%	12µM*
CC(C)Cn1c(N)c(C(=O)CSc2ncn[nH]2)c(=O)n(C)c1=O	11%	x	x	x	x
O=C(NC1CCCCCCC1)c1ccccc1O	1%	12µM*	-165%	-24%	u
COC(=O)CSC1=C(C#N)C(c2ccc(C(C)C)cc2)CC(=O)N1 (stereo unspecified)	-8%	x	-7%	1%	-24%
COc1ccc(C2(c3ccc(OC)cc3)NC(=O)N(CC(=O)NC3(C#N)CCCC3)C2=O)cc1	4%	u	x	3%	u
O=C(Nc1ccccc1)C1CC2CCCC(C1)C2=O (stereo unspecified)	5%	10%	-2%	7%	3.7µM*
CSc1nnc(-c2ccco2)c(-c2ccco2)n1	16%	-29%	9%	1µM*	-3%
SMILES	AMA1-RON2 inh	Pf growth 48h	NS1 function inh	Sm TGR inh	Pf growth 96h
CN1CCN(C(=O)C2=C[C@@H](c3ccccc3)C[C@@H](OCc3ccc(CO)cc3)O2)CC1	-9%	-22%	4%	40µM*	-1%
Cc1coc2c(C)c3oc(=O)c(CCC(=O)NCCc4ccccc4F)c(C)c3cc12	x	x	x	6%	x
Cc1ccccc1OCC(=O)Nc1ccccc1C(=O)OCc1cc(=O)n2c(C)csc2n1	x	x	x	-22%	x
C[C@@H](C(=O)Nc1ccc(OC(F)F)c(Cl)c1)N1C(=O)C2CC=CCC2C1=O (stereo partly specified)	-7%	x	x	x	x
Cn1c(=O)c2c(nc(N/N=C/c3cccs3)n2Cc2ccccc2)n(C)c1=O	43%	u	-19%	2%	10µM*
Cc1ccc(S(=O)(=O)N(C)c2ccc(OC(C)C(=O)N(C)c3ccccc3)cc2)cc1 (stereo unspecified)	-7%	u	x	2%	u
CCn1cc(C(=O)NCc2ccccn2)c(=O)c2cc(F)c(N3CCN(C)CC3)cc21	11%	-21%	-6%	2%	20%
[O-]/C(=C(\C(=S)Nc1ccc(SC(F)F)cc1)[n+]1ccccc1)c1cc(Cl)ccc1Cl	-25%	-14%	x	5%	-11%
CC1CCN(c2nc3ccc(C(=O)O)cc3s2)CC1	0%	1.2µM*	-189%	0%	-12%
O=S(=O)(c1ccc(F)cc1)N1CCC(c2nc3ccccc3[nH]2)CC1	-4%	u	2%	9%	-19%
O=C(CSc1nc2ccc(Nc3nc(N4CCOCC4)nc(N4CCOCC4)n3)cc2s1)Nc1ccccc1F	-7%	u	12%	-17%	10µM*
CCOC(=O)c1ccc(NC(=O)NC2CC3CCC(C2)N3Cc2nnnn2C(C)(C)C)cc1 (stereo unspecified)	6%	2.1µM*	2%	0%	-13%
COc1ccc(/C=N/n2c(C)nc3c([nH]c4ccccc43)c2=O)cc1CN1CCCC(C)(C)C1	-1%	12µM*	-2%	-1%	5.2µM*
CCOc1ccc(C(=O)C[n+]2cccc3cc(C)ccc32)cc1	-10%	8.3µM*	6%	-6%	7%
CCC(C(=O)Nc1ccccc1OC)n1c(C(=O)OC)cc2ccsc21 (stereo unspecified)	49%	12µM*	-37%	-16%	u
Cn1ncc([N+](=O)[O-])c1C(=O)Nc1ccc(-c2nc3ccccc3[nH]2)cc1	-2%	u	-20%	-10%	u
CCOc1cccc2c1OC(c1cc(OC)c(OC)c(OC)c1)N1N=C(c3ccc(C)o3)CC21 (stereo unspecified)	53%	-42%	-7%	45µM*	-47%
Cc1ccc(S(=O)(=O)C2(C(=O)N3CCN(c4ccccc4F)CC3)CC2)cc1	-19%	23%	-2%	-1%	-15%
Cc1ccc2nc(SCC(=O)N3N=C(c4cccs4)CC3c3ccc(F)cc3)nc(=O)n2c1 (stereo unspecified)	-6%	x	x	x	x
CCN1CCN(c2ccc(S(=O)(=O)N3CCOCC3)cc2NC(=O)C(C)Oc2cccc(Cl)c2)CC1 (stereo unspecified)	-14%	10µM*	x	-8%	u
COC(=O)C1=C(c2ccc(-c3ccccc3)c(F)c2)C[C@@H]2CC[C@H]1N2C(=O)NCCCOC(C)C	-3%	u	x	3%	u
CC1(C(=O)NS(=O)(=O)c2cccs2)CCN1C(=O)c1cccc(F)c1 (stereo unspecified)	0%	x	x	x	x
CC(C)CNC(=S)NC1CC2CCCC(C1)N2Cc1cccs1 (stereo unspecified)	-9%	13µM*	-5%	1%	3.7µM*
Cc1cccc(NC(=S)/N=C(\N)Nc2nc(C)c3ccc(C)cc3n2)c1	83%	13µM*	24%	5%	u
Cc1ccc(C(=O)NC(=S)NNS(=O)(=O)c2ccccc2)cc1	47%	-11%	-47%	13µM*	u
CCc1ccc2nc(N(CCCN(C)C)C(=O)c3ccc(S(=O)(=O)N4CCCC4)cc3)sc2c1	-13%	u	-2%	-9%	u
CC(=O)NC(C)(c1ccccc1)c1nc(-c2cnc3ccccc3c2)cs1 (stereo unspecified)	6%	x	x	x	x
